Pf growth 48h: Primary qHTS for delayed death inhibitors of the malarial parasite plastid, 48 hour incubation | Potency, µM (series often up to 28.7 µM), usual class: inhibitors | AID 504832, 2011 | P. falciparum luciferase growth in erythrocytes, 48 h | 310,000 compounds, 5.9% hits
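Luminescence readout; reporter = integrated firefly luciferase in P. falciparum. RBC culture at 2% hematocrit, 0.1% parasitemia final, 37 C/5% CO2; decreased signal taken as growth inhibition.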
Lassa entry inh: qHTS for Inhibitors of binding or entry into cells for Lassa Virus; Lassa virus pseudotype entry inhibition, cell reporter; Potency, µM (highest dose often 37.9 µM), usual class: inhibitors; 300,000 compounds, 1.2% hits; calls by dose curve; tested in HEK293 cells; also: nearly all actives have a fitted effect of over 50% in size
HCV inh: qHTS Assay for Inhibitors of Hepatitis C Virus (HCV). Huh7.5.1 HCVcc-Cre infection, luciferase reporter, 44 h. Potency, µM (titrated, usually from 41.8 µM), hits mostly inhibitors. 340,000 compounds, 3.4% hits
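Infectious HCVcc-Cre (~0.5 moi) was added to cells just after compound, with cells seeded 4 h earlier at 1,000 per well. Luciferase activity after 44 h culture reported infection; substrate was incubated 15 min at room temperature before reading.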
Pf growth 96h: Primary qHTS for delayed death inhibitors of the malarial parasite plastid, 96 hour incubation. Potency, µM (highest dose often 28.7 µM), actives largely listed as inhibitors. 320,000 compounds, 6.9% hits. P. falciparum luciferase reporter growth, 96 h. AID 504834, 2011
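Compounds incubated with erythrocytes infected by luciferase-expressing P. falciparum (2% hematocrit, 0.05% parasitemia final) for 96 hours, 37 C in 5% CO2. Growth inhibition scored as decreased luciferase luminescence.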
HCMV antiviral: qHTS Assay for inhibitors of the human cytomegalovirus (HCMV); HFF cells, HCMV-luciferase reporter, 72 h; hits give low values; 410,000 compounds, 4.5% hits; activity change, negative = inhibition, % at 57.5 µM; AID 1259415, 2018; in the data active = activity change below about -60%; inconclusive = no clear call, values can overlap the other calls; inactive = above about -39%
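After 16 h attachment at 37C, HFF cells received test compound and HCMV-luciferase (1 PFU/cell); reporter luminescence read 72 h later, data normalized against buffer-only and known inhibitor Salinomycin.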
Marburg entry inh: qHTS for inhibitors of binding or entry into cells for Marburg Virus | Marburg virus pseudotyped entry inhibition, cell reporter | Potency, µM (top dose mostly 37.8 µM), actives largely listed as inhibitors | 300,000 compounds, 1.8% hits | AID 540276, 2011; calls by dose curve; tested in HEK293 cells
Large screens that a line does not name were inactive. Compounds with a hit are over-represented: about 14% of the library has one in this group of screens. Unless noted, calls follow the shape of the dose curve; as a rule, active = well fitted inhibition curve with a large enough effect; inconclusive = small, poorly fitted or top-dose-only effect, or another doubt; inactive = no such curve, though single readings can be large or run the other way.

COc1ccc(CN2C(=O)C(CC(=O)NCCN3CCOCC3)CC(C(=O)N3CCOCC3)=C2C)cc1 (stereo unspecified)	none (no result: Pf growth 48h, Lassa entry inh, HCV inh, Pf growth 96h, Marburg entry inh)
Cc1ccc2nc(NCc3ccccc3)[nH]c2c1	Pf growth 48h inconclusive, Lassa entry inh inconclusive, HCV inh inconclusive, Pf growth 96h 1.17µM, HCMV antiviral inconclusive, Marburg entry inh inconclusive
CN(Cc1ccc(Cl)c(Cl)c1)C(C(=O)NCc1ccccc1)c1ccco1 (stereo unspecified)	none (no result: Pf growth 48h, Lassa entry inh, HCV inh, Pf growth 96h, Marburg entry inh)
Cc1ccc(-n2c(O)c(C=Nc3ccc(S(=O)(=O)N(C)C)cc3)c(=O)[nH]c2=O)cc1	Lassa entry inh inconclusive, Pf growth 96h 2.1µM (no result: Pf growth 48h)
O=[N+]([O-])c1cccnc1S(=O)(=O)c1ccccc1	Pf growth 48h inconclusive, Lassa entry inh inconclusive, HCV inh inconclusive, Pf growth 96h 10.4µM, HCMV antiviral -99.4, Marburg entry inh inconclusive
O=C(c1cccnc1)N1CCN(Cc2ccc3c(c2)OCO3)CC1	Pf growth 96h 4.15µM
Cc1ccc(-c2nc(CSCC(=O)NCCN3CCN(Cc4ccccc4)CC3)c(C)o2)cc1	Lassa entry inh inconclusive, HCV inh 13µM, HCMV antiviral -65, Marburg entry inh inconclusive
CCCCn1c2c(c(=O)n(C)c1=O)C(c1ccc(OC)cc1)N1CCCCCC1=N2 (stereo unspecified)	Pf growth 48h inconclusive, Lassa entry inh inconclusive, Pf growth 96h 7.4µM, Marburg entry inh inconclusive
O=C(Nc1cccc(F)c1)c1ccc2c(c1)N(Cc1ccccc1)C(=O)c1ccccc1S2(=O)=O	HCMV antiviral -89, Marburg entry inh inconclusive (no result: Pf growth 48h, HCV inh, Pf growth 96h)
COc1cc(NC(=O)COc2ccc(C)c(C)c2)ccc1NC(=O)c1ccco1	Pf growth 48h 7.38µM, HCV inh inconclusive
CSc1nc(Nc2ccc(Cl)cc2)c(C#N)c(=O)[nH]1	none
CCc1ccccc1Nc1nn2c(=O)c3ccc(C(=O)NCCC4=CCCCC4)cc3nc2s1	none (no result: Pf growth 48h, HCV inh, Pf growth 96h, Marburg entry inh)
COc1ccccc1CNC(=O)C(CC(C)C)NS(=O)(=O)c1ccc2c(c1)oc(=O)n2C (stereo unspecified)	none (no result: Pf growth 48h)
CCOC(=O)c1ccc(Nc2c(-c3ccc(O)cc3)nc3nc[nH]n23)cc1	none (no result: Pf growth 48h, HCV inh, Pf growth 96h, Marburg entry inh)
CCc1cccc(CC)c1NC(=O)C1CCN(C(=O)c2ccco2)CC1	none
NC(=O)CC(NC(=O)c1ccccc1)c1ccc(N2CCN(c3ccccc3)CC2)c([N+](=O)[O-])c1 (stereo unspecified)	HCV inh inconclusive, Pf growth 96h 14.7µM, HCMV antiviral -65.5 (no result: Lassa entry inh, Marburg entry inh)
COc1ccc(-c2c3c(=O)n(C)c(=O)n(C)c3c3n2-c2ccccc2NC3c2ccc(OC)cc2)cc1 (stereo unspecified)	none (no result: Pf growth 48h, HCV inh, Pf growth 96h)
CCOC(=O)CSC1=C(C#N)C(c2ccc3c(c2)OCO3)CC(=O)N1 (stereo unspecified)	HCV inh inconclusive, Marburg entry inh 16µM (no result: Pf growth 96h)
NC(=O)CC(NC(=O)c1ccccc1)c1ccc(N2CCCCCC2)c([N+](=O)[O-])c1 (stereo unspecified)	HCV inh inconclusive (no result: Lassa entry inh, Marburg entry inh)
Cc1ccc(NC(=O)COc2ccccc2)c(NC(=O)c2ccco2)c1	none (no result: Lassa entry inh, Marburg entry inh)
CC(C)C(=O)N1CCC1(C)C(=O)Nc1cccc(Oc2ccccc2)c1 (stereo unspecified)	none (no result: Pf growth 48h, Lassa entry inh, HCV inh, Pf growth 96h, Marburg entry inh)
NS(=O)(=O)c1ccc(CNC(=O)C2CCCCC2)cc1	none (no result: Pf growth 96h)
CCOCCCNC(=O)c1c(N)n(-c2ccc3c(c2)OCO3)c2nc3ccccc3nc12	Pf growth 48h inconclusive, Pf growth 96h inconclusive, Marburg entry inh inconclusive
CC1CC(C)CN(C(=O)c2nn(C)c3c2CSc2ccccc2-3)C1 (stereo unspecified)	Pf growth 48h inconclusive, Pf growth 96h 5.86µM (no result: Lassa entry inh, Marburg entry inh)
CCOc1ccc(CN(C(=O)c2cc3ccccc3oc2=O)C2CC2)cc1	Pf growth 48h 12µM
COc1ccc2c(=O)c3c(=O)n(-c4ccccc4)c(-c4ccc(C)cc4)nc3oc2c1	Lassa entry inh inconclusive
COc1ccc(N(C(=O)c2snc(C(N)=O)c2N)C(C(=O)NC2CCCC2)c2ccco2)c(OC)c1 (stereo unspecified)	Pf growth 48h inconclusive, HCV inh inconclusive, Pf growth 96h inconclusive, HCMV antiviral inconclusive (no result: Lassa entry inh)
Cc1ccc(S(=O)(=O)N(C)C[C@@H]2Oc3ccc(NS(=O)(=O)c4ccccc4)cc3CC(=O)N([C@@H](C)CO)C[C@H]2C)cc1	HCV inh 0.562µM (no result: Pf growth 48h, Lassa entry inh, Pf growth 96h, Marburg entry inh)

Source: PubChem BioAssay
